According to PubChem BioAssay AID1345082 (National Center for Advancing Translational Sciences (NCATS), 2018):
Screen size: about 94,000 compounds; about 4,000 (4.3%) were called active. Another 29% or so got no clear call; they are omitted. The sample as a whole holds a higher share of actives than the screen did. Values without a mark were called inactive. Calls follow the shape of the dose curve; as a rule, active = well fitted inhibition curve with a large enough effect; inconclusive = small, poorly fitted or top-dose-only effect; inactive = no such curve, though single readings can be large or run the other way.

Test: Cytotoxic Profiling in NIH 3T3 Cell Line of Diverse Libraries Using Quantitative High-Throughput Screening; also: nearly all actives have a fitted effect of over 55% in size
Conditions: NIH 3T3 viability, CellTiter-Glo ATP luminescence, 48-72 h; series mostly up to 96.7 µM; activity change, negative = cytotoxicity: at the top concentration
In short: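 Cytotoxicity is measured as loss of cellular ATP: NIH 3T3 cells (400/well) are exposed to compound for 48 or 72 hr at 37 °C, then CellTiter-Glo luminescence is imaged after 10 min at room temperature.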
% is scaled to controls: 0 for no effect and ±100 for the full control effect; potency is read from the fitted curve at half-maximal effect.

Structure (SMILES) | outcome | activity change, negative = cytotoxicity | Potency
CN1CCC(N2CC[C@H](c3nc4ccccc4s3)C2)CC1 |  |  | 35.5 µM (active)
CC1(C)[C@H](Cc2cc(CCO)on2)C[C@@H]1NCC1CC1 | inactive |  | 
CC(C)(C)c1coc([C@@H]2COCCN2Cc2ccc(F)cc2)n1 |  | -18.2% [at 138 µM] | 
Cc1nn(-c2ccccc2)c2c1C(C(C)C)N(C1CCN(C(=O)c3ccc(Cl)nc3)CC1)C2=O (centres undefined) |  | -26.8% | 
COc1ccccc1-c1ccc(C(=O)O)cc1 |  | -6.43% [at 138 µM] | 
O=C1CC(c2ccccc2)N(Cc2ccncc2)CCCN(Cc2cccnc2)CCN1 (centres undefined) |  | -27.4% | 
COc1ccc(C(=O)N2CCN(C(=O)Nc3cccc(OC)c3)C[C@@H]2C(=O)N[C@H]2CCCNC2=O)cc1 |  | 4.28% | 
CC1(C(=O)NCC2CCCO2)CCCc2cnc(Nc3ccccc3)nc21 (centres undefined) |  | -4.02% [at 138 µM] | 
Cc1ccccc1S(=O)(=O)N1CCC2(CC1)CC(OCC1CC1)CCO2 (centres undefined) |  | -19.2% | 
COc1ccc(CN[C@@H]2CCC[C@@H](C(=O)NCc3cc(C)on3)CC(=O)N(C)C2)cn1 | inactive [at 174 µM] |  | 
CCCn1ncc(C(=O)NCC2(O)CCCNC2)c1C (centres undefined) | inactive |  | 
Cc1ccccc1CN1CCC(N2CCCC(C(=O)NC3CC3)C2)CC1 (centres undefined) |  | -0.637% | 
O=C(NCc1ccc(F)cc1)C1CCN(c2nccc(Nc3ccccc3F)n2)CC1 |  |  | 44.7 µM (active)
CCN1c2cc(C(=O)NCc3cccc(F)c3)ccc2C(=O)N2CCCCCC21 (centres undefined) |  | -29.3% | 
O=C(CN1C(=O)C(c2ccccc2)=NC12CCCC2)Nc1ccc2c(c1)OCCO2 | inactive |  | 
COc1ccc(C2Cn3nnc(-c4noc(-c5sccc5C)n4)c3CO2)cc1 (centres undefined) |  | 0.859% | 
COc1cc(-c2noc(-c3nc(-c4ccc5c(c4)OCO5)no3)n2)cc(OC)c1OC |  | 2.76% | 
Cn1cc(CN2CCOC[C@H](Oc3ccc(S(C)(=O)=O)cc3)C2)c2ccccc21 |  |  | 28.2 µM (active)
O=C(NCc1nnc2n1C(C(=O)NC1CC1)CC2)c1ccncc1 (centres undefined) |  | -3.99% | 
COc1ccc(-c2noc(-c3nnn4c3COC(c3ccc(Cl)cc3)C4)n2)c(OC)c1 (centres undefined) |  | -10% | 
COCc1nc(CCNC(=O)Cc2c(C)noc2C)no1 | inactive |  | 
COC(=O)[C@@H]1C[C@H](NC(=O)c2cc(OC)nc(OC)n2)CN1C |  | 2.76% | 
N#Cc1ccc(CN2CCc3nc(C(=O)N4CCOCC4)oc3CC2)cc1 |  | -23.4% [at 138 µM] | 
COc1ccccc1-c1onc(C)c1C(=O)NCc1ccc(Cl)cc1 |  | -28.6% | 

Structure (SMILES) | outcome | activity change, negative = cytotoxicity | Potency
COc1nccnc1NC1CCN(C(=O)NCc2ccccc2)CC1 |  | -21.9% | 
COc1ccc(CCc2nc(NC(=O)Cn3nc4c(cc3=O)CCCCC4)n[nH]2)cc1 |  | -23.8% | 
COCC(=O)N[C@@H](Cn1ccc(=O)[nH]c1=O)C(=O)O |  | 1.85% [at 230 µM] | 
Cn1cnc(S(=O)(=O)N2CCC(c3noc(-c4ccccc4)n3)C2)c1 (centres undefined) |  | -21.7% | 
Cc1nn(CCC#N)c(C)c1[C@@H]1C=C[C@@H](NS(=O)(=O)c2ccccc2)C1 |  |  | 25.1 µM (active)
COCCOc1ccc(-c2noc([C@@H]3CCCN3Cc3cccnc3)n2)cn1 |  | -21.8% [at 138 µM] | 
Cn1ccnc1C(=O)N1CCCCCCNC(=O)[C@@H]2C[C@@H](C(=O)N3CCc4ccccc4C3)C[C@@H]21 |  | -13.4% | 
COCc1nc(-c2ccc(OC3CNC3)cc2)no1 |  | -1.51% | 
CS(=O)(=O)c1ccc(CN2CCOC(c3cccnc3)C2)cc1 (centres undefined) |  | 1.91% | 
CC(C)c1ccc(N2C(=O)N[C@@H]3CCN(C(=O)c4ccc(C(C)(C)C)cc4)[C@@H]3C2=O)cc1 |  |  | 70.8 µM (active)
CN(C)C(=O)c1ccc2oc(-c3ccnc(Cl)c3)nc2c1 |  |  | 28.2 µM (active)
Cn1cnc(S(=O)(=O)N[C@H]2CCN(C(=O)c3ccco3)[C@H](C(=O)N[C@@H](Cc3cccs3)C(N)=O)C2)c1 | inactive |  | 
COC1CN(C2CCN(C(=O)C3CCC3)CC2)C12CCOCC2 (centres undefined) |  | -14.8% | 
CCc1noc(-c2cccn3c(CNC(=O)C(CC)c4ccccc4)nnc23)n1 (centres undefined) |  | -7.72% | 
O=C(c1ccccc1F)N1CCCC2(C1)C(=NC1CCCCC1)NC(=O)N2c1cc(F)cc(F)c1 (centres undefined) |  | 4.34% | 
CC(=O)N1CCC(NC[C@H]2O[C@H](Cc3cc(-c4cccc(O)c4)on3)CC[C@@H]2O)CC1 | inactive |  | 
c1ccc2sc(C3CCCN(Cc4cc5n(n4)CCNC5)C3)nc2c1 (centres undefined) |  | -15.9% | 
O=C(C1CCCCN1Cc1ccc(-c2cccs2)cc1)N1CCOCC1 (centres undefined) |  | 0.343% | 
COc1ccc(CNC(=O)CC[C@H]2CNC(=O)[C@@H]3[C@@H](CCN3C3CCOCC3)N2C)cc1 |  | 1.52% | 
O=C1Cc2c(-c3ccc(CO)cc3)n[nH]c2CN1CC1CCOCC1 |  |  | 79.4 µM (active)
CN1CC(=O)N(C2CCCNCC2)Cc2c1ncnc2N1CCCC(F)C1 (centres undefined) |  | -4.05% | 
COCCNc1ncc(C(=O)O)c(C)n1 |  | -8.62% | 
CCOc1ccccc1C1NC(=O)N(CC(=O)Nc2c(C)cccc2Cl)C2=C1C(=O)OC2 (centres undefined) |  | -3.32% | 
CCc1ccccc1S(=O)(=O)N1CCN(C2(CC)CCN(C(=O)C(C)C)C2)CC1 (centres undefined) | inactive |  | 

Structure (SMILES) | outcome | activity change, negative = cytotoxicity | Potency
Cc1nn2c(c1-c1ccccc1-c1ccccc1)N(CC1CC1)CCC2 |  |  | 3.16 µM (active)
CCCN1CCN(c2ccc(C(=O)N(C)Cc3ccc4ccccc4n3)cn2)CC1 |  | -1.06% | 
O=c1cc(-c2cccnc2)oc2c(-c3cccc(CO)c3)nccc12 |  |  | 31.6 µM (active)
CC(C)C(=O)NCC12CCC=C1N(C)C(=O)CC2 (centres undefined) |  | -0.138% | 
O=C(NCC1CCOCC1)c1ccc2[nH]ccc2c1 |  | -3.18% | 
c1cncc(-c2cnc([C@@H]3COCCN3Cc3cnc4ccccc4c3)[nH]2)c1 |  | -1.17% [at 174 µM] | 
CC(=O)N1CCN(C(=O)c2ccc3nc(-c4ccncc4)oc3c2)CC1 |  | -10% | 
Cc1cccc(C)c1NC(=O)N(C)CC1CCOCC1 |  | 1.98% | 
Cc1cc(C2CCCN2C(=O)c2ccc(F)c(F)c2)on1 (centres undefined) |  | -11.7% | 
COc1ccc(C(=O)N2CCCC(C(=O)N3CCCC(c4nc5ccncc5[nH]4)C3)C2)cc1 (centres undefined) |  | -24% | 
O=C(NCC1CC1)c1nc2c(o1)CCN(CCc1ccccc1)CC2 |  | -20.5% [at 138 µM] | 
Cn1nc(C2CCN(C(=O)c3cccc(Cl)c3)CC2)[nH]c1=O |  | -6.82% [at 138 µM] | 
CN1[C@@H](CCC(=O)N2CCCC2)CNC(=O)[C@@H]2[C@H]1CCN2Cc1ccc(S(C)(=O)=O)cc1 |  | 3.65% | 
CC(=O)NCCc1ncc(C)n1C1CCCCC1 |  | -3.39% | 
O=C(Nc1ccc(Oc2ccccc2)cc1)O[C@@H]1CO[C@H]2[C@@H]1OC[C@@H]2NCC1CC1 |  | -28.6% [at 174 µM] | 
O=C(CN1C(=O)NC2(CCCCC2)C1=O)Nc1cccc(Br)c1 |  | -14.9% | 
O=C1CC2(CCN(C(=O)C3CCN(C(=O)Cc4ccc(F)cc4)CC3)CC2)Oc2ccccc2N1 |  | -10.8% | 
COc1cccc(-c2ccc(C(=O)N3CCC(NC(=O)Cc4ccc(F)cc4)CC3)cc2)c1 |  |  | 39.8 µM (active)
CCN1CC(C(=O)NCC2(c3ccccc3F)CCCC2)CC1=O (centres undefined) |  | -19.2% | 
c1ccc(-c2noc(-c3ccccc3OC3CCNC3)n2)cc1 (centres undefined) |  |  | 12.6 µM (active)
COCc1cccc(-c2n[nH]c3c2CC(=O)N(c2ccccc2)C3)c1 |  | -29% [at 138 µM] | 
Cc1ccc2c(n1)N(C)[C@H](CO)CCN(Cc1ccccc1C)C2 |  | -20.4% [at 174 µM] | 
Cc1cccc(-c2cc(C3CCN(S(=O)(=O)c4cccc(C#N)c4)CC3)[nH]n2)c1 |  |  | 5.01 µM (active)
COc1ccc(OCC2(C)COc3ccc(C(=O)Nc4cccnc4)cc3N2)cc1 (centres undefined) |  |  | 44.7 µM (active)

Structure (SMILES) | outcome | activity change, negative = cytotoxicity | Potency
CC(C)c1ccccc1NC(=O)Cn1cccc1-c1nc(-c2ccccc2)no1 |  | 0.152% | 
O=C(NCc1nc(-c2ncccn2)no1)[C@H]1CNC[C@@H](C(=O)N2CCCC2)C1 |  | -8.69% | 
Cc1[nH]ncc1CNC(=O)C1CCN(c2cnn(CC3CC3)c(=O)c2)C1 (centres undefined) |  | 3.61% | 
O=C(c1ccc2cc[nH]c2c1)N1CCN(Cc2cnc[nH]2)CC(O)C1 (centres undefined) | inactive |  | 
COc1cccc(NC(=O)Cn2c(-c3ccccc3)nc(C)cc2=O)c1 |  | -26.4% | 
COc1ccc(NC(=O)[C@@H]2C[C@@H](c3ccc(F)cc3)N(CCOc3ccccc3)C2)cn1 |  |  | 44.7 µM (active)
COc1ccc(NC(=O)O[C@@H]2CO[C@H]3[C@@H]2OC[C@@H]3NC(=S)Nc2cccc3ccccc23)cc1 |  | -30.5% | 
COc1ccccc1CN1C(=O)COC[C@@H]1[C@H](O)c1ccc(NC(=O)c2ccc(C#N)cc2)cc1 |  |  | 44.7 µM (active)
COc1ccccc1Nc1ccnc(N2CCC(NC(=O)NC(C)C)CC2)n1 | inactive |  | 
N[C@H]1CCN2C(=O)c3cc(-c4ccc(F)cc4F)ccc3NC(=O)[C@H]12 |  |  | 112 µM (active)
O=C(Nc1ccccc1)O[C@@H]1CO[C@H]2[C@@H]1OC[C@@H]2NS(=O)(=O)c1cccc2cccnc12 |  | -22.1% | 
CCOc1ccccc1CN1CCc2nc(N3CCN(C)CC3)[nH]c(=O)c2CC1 |  | -20.9% | 
O=C(CSc1ccncc1)N1CCCC(O)(CN2CCCC2)C1 (centres undefined) |  | 1.99% | 
O=C(Cc1ccccc1)NC1CCCc2c1[nH]c1c(Cl)cccc21 (centres undefined) |  |  | 35.5 µM (active)
COc1ccc(CNC(=O)CC[C@@H]2CNC(=O)[C@@H]3C[C@H](NC(=O)Nc4ccsc4)CN23)cc1 |  | -13.2% | 
COc1ccccc1C(=O)NCc1ccnc2[nH]ccc12 | inactive |  | 
CC(=O)N1CCN(C(=O)c2ccccc2N2CCOCC2)CC(O)C1 (centres undefined) |  | 1.1% | 
Cc1ccncc1C(=O)N1CCC2(CC1)CC(c1ccccc1)C(=O)N2C (centres undefined) |  | -21.3% | 
Cc1ccc(C)c(NC(=O)C2CC(=O)N(c3n[nH]c4cc(Br)ccc34)C2)c1 (centres undefined) |  | -8.49% | 
COc1ccccc1CN1CC[C@@H](CO)N(C)c2ncccc2C1 |  |  | 35.5 µM (active)
O=C(c1ccc(F)c(F)c1)N1CCC([C@@H]2CNC[C@H]2CO)CC1 |  | -0.844% | 
Fc1ccc(CN2CC[C@H](c3nnc(-c4ccccc4F)o3)C2)cc1 |  | -21.5% [at 138 µM] | 
